Results taken from ChEMBL document CHEMBL1961873, “Compounds: GSK PKIS; Assays: Nanosyn kinase panel” (2012).

What was measured:
[1] = target: Serine/threonine-protein kinase MARK2 (Homo sapiens) (UniProt Q7KZI7); conditions: at 1 µM
[2] = target: PAS domain-containing serine/threonine-protein kinase (Homo sapiens) (UniProt Q96RG2); conditions: at 0.1 µM
[3] = target: PAS domain-containing serine/threonine-protein kinase (Homo sapiens) (UniProt Q96RG2); conditions: at 1 µM
[4] = target: Phosphorylase b kinase gamma catalytic chain, skeletal muscle/heart isoform (Homo sapiens) (UniProt Q16816); conditions: at 0.1 µM
Chain of Phosphorylase b kinase gamma catalytic chain, skeletal muscle/heart isoform (Homo sapiens) (Q16816 whole entry, looked up, canonical isoform): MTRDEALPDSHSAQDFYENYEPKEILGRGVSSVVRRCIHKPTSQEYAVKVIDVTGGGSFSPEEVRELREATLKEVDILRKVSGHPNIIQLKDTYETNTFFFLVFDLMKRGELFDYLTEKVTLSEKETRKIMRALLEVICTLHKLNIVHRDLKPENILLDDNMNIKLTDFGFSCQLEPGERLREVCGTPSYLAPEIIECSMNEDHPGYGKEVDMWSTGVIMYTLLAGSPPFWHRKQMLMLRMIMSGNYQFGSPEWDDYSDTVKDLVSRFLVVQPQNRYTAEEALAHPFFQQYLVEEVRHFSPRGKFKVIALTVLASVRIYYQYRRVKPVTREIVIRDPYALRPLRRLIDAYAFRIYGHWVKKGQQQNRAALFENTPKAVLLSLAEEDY

[5] = target: Phosphorylase b kinase gamma catalytic chain, skeletal muscle/heart isoform (Homo sapiens) (UniProt Q16816); conditions: at 1 µM
[6] = target: T1, Phosphorylase b kinase gamma catalytic chain, liver/testis isoform (Homo sapiens) (UniProt P15735); conditions: at 0.1 µM
T1 sequence (whole entry): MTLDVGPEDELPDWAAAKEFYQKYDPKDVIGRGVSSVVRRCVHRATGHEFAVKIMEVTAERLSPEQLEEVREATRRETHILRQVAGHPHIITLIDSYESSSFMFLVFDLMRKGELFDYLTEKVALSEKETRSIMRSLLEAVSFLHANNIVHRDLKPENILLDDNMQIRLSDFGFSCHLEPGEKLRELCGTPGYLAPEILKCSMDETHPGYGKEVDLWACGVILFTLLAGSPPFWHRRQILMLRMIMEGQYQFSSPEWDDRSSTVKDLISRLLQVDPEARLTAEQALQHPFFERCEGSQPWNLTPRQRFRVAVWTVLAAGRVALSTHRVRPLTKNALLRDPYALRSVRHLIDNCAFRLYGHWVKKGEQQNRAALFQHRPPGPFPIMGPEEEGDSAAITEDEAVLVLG

[7] = target: T1, Phosphorylase b kinase gamma catalytic chain, liver/testis isoform (Homo sapiens); conditions: at 1 µM
[8] = target: Serine/threonine-protein kinase pim-1 (Homo sapiens) (UniProt P11309); conditions: at 0.1 µM
Chain of Serine/threonine-protein kinase pim-1 (Homo sapiens) (P11309 whole entry, looked up): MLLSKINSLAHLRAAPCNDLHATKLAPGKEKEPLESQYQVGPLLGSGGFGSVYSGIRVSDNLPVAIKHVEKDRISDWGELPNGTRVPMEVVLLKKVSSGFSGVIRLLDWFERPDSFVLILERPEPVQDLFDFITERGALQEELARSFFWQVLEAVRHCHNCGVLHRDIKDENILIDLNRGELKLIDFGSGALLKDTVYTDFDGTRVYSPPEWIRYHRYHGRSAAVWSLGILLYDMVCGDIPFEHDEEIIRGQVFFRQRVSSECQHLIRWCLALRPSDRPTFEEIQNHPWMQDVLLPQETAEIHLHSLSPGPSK

[9] = target: Serine/threonine-protein kinase pim-1 (Homo sapiens) (UniProt P11309); conditions: at 1 µM
[10] = target: Serine/threonine-protein kinase pim-2 (Homo sapiens) (UniProt Q9P1W9); conditions: at 0.1 µM;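 note: reported value is the mean percent inhibition of PIM2, measured in the GSK PKIS kinase inhibitor set screen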
Chain of Serine/threonine-protein kinase pim-2 (Homo sapiens) (Q9P1W9 whole entry, looked up): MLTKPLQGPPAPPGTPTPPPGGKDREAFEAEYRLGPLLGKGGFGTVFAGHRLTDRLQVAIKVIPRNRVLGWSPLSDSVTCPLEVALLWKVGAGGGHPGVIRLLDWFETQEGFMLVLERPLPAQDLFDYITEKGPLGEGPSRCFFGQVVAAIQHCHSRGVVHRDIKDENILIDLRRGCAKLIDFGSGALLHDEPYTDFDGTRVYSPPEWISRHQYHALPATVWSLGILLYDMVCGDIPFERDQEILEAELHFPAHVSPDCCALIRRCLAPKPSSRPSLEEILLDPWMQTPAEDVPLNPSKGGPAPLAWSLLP

Chain of Serine/threonine-protein kinase MARK2 (Homo sapiens) (Q7KZI7 whole entry, the tested form may be a part): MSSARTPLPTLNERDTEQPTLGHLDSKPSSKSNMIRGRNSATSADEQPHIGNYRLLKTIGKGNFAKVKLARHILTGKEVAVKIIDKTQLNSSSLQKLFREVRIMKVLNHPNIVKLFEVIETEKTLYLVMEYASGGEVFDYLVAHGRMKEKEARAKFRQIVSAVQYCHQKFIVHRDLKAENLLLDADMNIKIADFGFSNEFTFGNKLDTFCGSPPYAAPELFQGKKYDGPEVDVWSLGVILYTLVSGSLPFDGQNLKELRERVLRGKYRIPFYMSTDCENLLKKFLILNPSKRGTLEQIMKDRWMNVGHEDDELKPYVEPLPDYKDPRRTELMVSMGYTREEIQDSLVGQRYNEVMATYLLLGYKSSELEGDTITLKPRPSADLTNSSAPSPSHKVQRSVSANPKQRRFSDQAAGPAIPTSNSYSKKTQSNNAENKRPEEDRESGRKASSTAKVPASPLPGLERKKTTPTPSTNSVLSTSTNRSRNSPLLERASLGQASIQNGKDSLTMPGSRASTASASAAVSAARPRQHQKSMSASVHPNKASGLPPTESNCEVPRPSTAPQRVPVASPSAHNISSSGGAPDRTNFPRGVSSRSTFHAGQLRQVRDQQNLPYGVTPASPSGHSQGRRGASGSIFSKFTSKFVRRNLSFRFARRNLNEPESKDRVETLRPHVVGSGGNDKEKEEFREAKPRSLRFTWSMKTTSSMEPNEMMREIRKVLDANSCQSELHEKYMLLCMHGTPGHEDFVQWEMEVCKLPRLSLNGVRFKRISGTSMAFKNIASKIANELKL
Chain of PAS domain-containing serine/threonine-protein kinase (Homo sapiens) (Q96RG2 whole entry, the tested form may be a part, canonical isoform): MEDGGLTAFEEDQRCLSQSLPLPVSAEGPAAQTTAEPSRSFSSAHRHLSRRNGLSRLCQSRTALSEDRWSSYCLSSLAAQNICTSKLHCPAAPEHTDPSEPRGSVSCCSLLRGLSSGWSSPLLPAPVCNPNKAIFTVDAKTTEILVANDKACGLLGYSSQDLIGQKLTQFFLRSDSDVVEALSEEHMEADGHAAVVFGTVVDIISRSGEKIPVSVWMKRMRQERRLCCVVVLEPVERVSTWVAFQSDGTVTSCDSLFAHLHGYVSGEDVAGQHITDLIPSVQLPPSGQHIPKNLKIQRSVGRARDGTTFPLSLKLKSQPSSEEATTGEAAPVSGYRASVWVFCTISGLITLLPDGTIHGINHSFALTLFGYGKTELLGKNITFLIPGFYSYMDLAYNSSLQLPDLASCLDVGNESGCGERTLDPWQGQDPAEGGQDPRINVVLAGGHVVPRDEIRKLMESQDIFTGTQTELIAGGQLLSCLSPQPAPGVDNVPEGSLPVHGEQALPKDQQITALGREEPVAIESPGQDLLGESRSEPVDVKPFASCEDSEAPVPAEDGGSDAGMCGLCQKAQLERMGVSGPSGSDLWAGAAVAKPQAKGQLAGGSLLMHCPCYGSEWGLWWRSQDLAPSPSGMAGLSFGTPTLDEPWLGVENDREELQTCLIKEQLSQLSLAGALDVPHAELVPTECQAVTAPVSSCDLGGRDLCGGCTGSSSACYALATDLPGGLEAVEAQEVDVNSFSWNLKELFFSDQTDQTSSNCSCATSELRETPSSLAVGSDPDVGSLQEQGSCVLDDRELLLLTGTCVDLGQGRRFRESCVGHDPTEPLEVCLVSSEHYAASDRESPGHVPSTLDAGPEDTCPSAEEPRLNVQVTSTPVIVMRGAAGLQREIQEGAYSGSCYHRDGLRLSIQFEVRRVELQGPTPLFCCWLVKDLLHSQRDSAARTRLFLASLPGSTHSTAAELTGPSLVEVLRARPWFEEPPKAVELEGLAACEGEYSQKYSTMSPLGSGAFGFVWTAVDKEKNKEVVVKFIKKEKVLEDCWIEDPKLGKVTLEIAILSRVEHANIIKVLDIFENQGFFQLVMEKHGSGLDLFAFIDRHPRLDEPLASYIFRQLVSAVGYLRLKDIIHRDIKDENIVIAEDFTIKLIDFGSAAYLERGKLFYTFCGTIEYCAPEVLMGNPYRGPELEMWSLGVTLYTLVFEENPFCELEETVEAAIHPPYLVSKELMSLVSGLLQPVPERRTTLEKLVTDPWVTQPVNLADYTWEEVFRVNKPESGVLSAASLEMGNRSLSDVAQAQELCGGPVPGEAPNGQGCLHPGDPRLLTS

Structure (SMILES) | inhibition [1] [%] | inhibition [2] [%] | inhibition [3] [%] | inhibition [4] [%] | inhibition [5] [%] | inhibition [6] [%] | inhibition [7] [%] | inhibition [8] [%] | inhibition [9] [%] | inhibition [10] [%]
CC(=O)NCc1cccc(C#Cc2cncnc2Nc2ccc(OCc3cccc(F)c3)c(Cl)c2)c1 | 1.33 | -0.91 | -1.6 | 3.33 | 5.96 | -0.18 | -1.04 | 1.13 | 0.22 | 0.41
COC(=O)Nc1nc2ccc(S(=O)(=O)c3ccc(NC(=O)Nc4cc(C(F)(F)F)ccc4F)cc3)cc2[nH]1 | 1.75 | 0.31 | -0.77 | 1.75 | 1.03 | 2.73 | 0.31 | 0.78 | 1.71 | -0.06
NS(=O)(=O)c1ccc(N/N=C2\C(=O)Nc3ccc4ncccc4c32)cc1 | 35.3 | -0.19 | -1.87 | 11.2 | 50 | 3.72 | 14.1 | 1.89 | 15.9 | 1.2
Cc1ccc2c(-c3ccnc(Nc4ccccc4)n3)c(-c3ccc(F)cc3)nn2n1 | 1.15 | 0.46 | -1.64 | 1.5 | 4.45 | 4.39 | 1.91 | -0.18 | -0.05 | -0.3
COc1cccc(-n2ncc3c(N/N=C/c4ccc(F)cc4)ncnc32)c1 | 1.76 | 0.08 | 0.35 | 2.66 | 5.43 | 5.34 | 6.87 | 1.15 | 1.15 | -0.5
CCCN(CCS(C)(=O)=O)Cc1ccc(-c2ccc3ncnc(Nc4ccc(OCc5cccc(F)c5)c(Cl)c4)c3c2)o1 | -0.2 | 0.15 | -0.42 | 1.09 | 2.68 | 1.93 | 1.35 | 0.83 | 0.67 | -0.45
COC(=O)c1sc(-n2cnc3cc(OC)c(OC)cc32)cc1OCc1ccccc1C(F)(F)F | 2.26 | -1.52 | -2.77 | 4.45 | 5.4 | 4.03 | 0.9 | 0.49 | 1 | 0.49
COc1ccc(-c2oc3ncnc(N)c3c2-c2ccc(NC(=O)Nc3cc(C(F)(F)F)ccc3F)cc2)cc1 | 0.81 | 1.45 | 4.43 | 4.93 | 16.9 | 6.42 | 9.75 | -0.3 | 0.75 | 0.28
FC(F)(F)c1cccc(-c2nn3ncccc3c2-c2ccnc(Nc3ccc4c(c3)OCCO4)n2)c1 | 1.86 | 0.04 | -1.92 | -0.01 | 2.06 | 1.75 | 0.4 | 0.41 | 0.7 | -0.06
Nc1nc(-c2ccc(F)cc2)c(-c2ccc3ncccc3n2)s1 | 0.96 | 0.84 | -0.64 | 4.41 | 7.81 | 6.3 | 5.79 | 0.35 | 2.38 | 0.17
CC1=C(C(=O)Nc2cc(Cl)c3[nH]ncc3c2)C(c2ccc(C(F)(F)F)cc2)CC(=O)N1 (stereo not given) | 5.38 | -0.35 | 0.16 | 3.83 | 6.61 | 3.02 | 4.01 | 0.67 | 0.15 | 0.31
Fc1ccc(-c2cc(-c3c[nH]nc3-c3ccccn3)ccn2)cc1 | -2.56 | -0.42 | 0.53 | 5.71 | 9.03 | 5.07 | 8.42 | -0.17 | 0.76 | 0.19
CCN(CC)S(=O)(=O)c1ccc(OC)c(Nc2ncc(-c3ccccc3)o2)c1 | 0.33 | 1.24 | 1.76 | -0.59 | 12.3 | 2.23 | 2.3 | 1.35 | 0.97 | -0.31
CCN1CCC(CC(=O)Nc2n[nH]c3nnc(-c4cccc(F)c4F)cc23)CC1 | 1.15 | 0.77 | 1.59 | 5.02 | 5.09 | 3.86 | 4.27 | 0.56 | 0.7 | 0.39
